Among the data in PubChem BioAssay (NCATS) are Potency values, retold here.

Results filed as inconclusive are left out. Activity calls are given as the source filed them. The call rests on the fitted dose curve; in most records, active means well fitted curve in the direction sought with a large enough effect; inconclusive means small, poorly fitted or top-dose-only effect, or another doubt; inactive means no such curve, though single readings can be large; an effect the other way counts as inactive or inconclusive.

Experiment [1] in a line: Primary qHTS for inhibitors of nuclear receptor binding SET domain protein 2 (NSD2) in an isogenic RCH-ACV NSD2 p.E1099K mutant (9B) (AID 1645876). Further: nearly all actives have a fitted effect of over 70% in size. Further: potency means the concentration at half of the fitted maximal effect. As to conditions: RCH-ACV NSD2 E1099K (9B) viability, CellTiter-Glo, 72 h; series mostly up to 44.9 µM.
Experiment [2] in a line: Primary qHTS for inhibitors of nuclear receptor binding SET domain protein 2 (NSD2) in an RCH-ACV wild type WT cells (2C) (AID 1645877). Further: nearly all actives have a fitted effect of over 70% in size. Further: potency means the concentration at half of the fitted maximal effect. As to conditions: RCH-ACV (leukaemia line) NSD2 WT (2C) viability, CellTiter-Glo, 72 h; series mostly up to 44.9 µM. Background: qHTS replaces the single test concentration by a dilution series.
For experiment [3], the target named is Rap guanine nucleotide exchange factor 3 (Homo sapiens) (UniProt O95398). Description: Confirmatory qHTS for antagonist of cAMP-regulated guanine nucleotide exchange factor 3 (EPAC1) (AID 1645880). Further: nearly all actives have a fitted effect of over 55% in size. As to conditions: EPAC1 Rap1B-BODIPY-GDP exchange, fluorescence; series mostly up to 203 µM. A digest of the protocol:
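Released BODIPY-GDP fluoresces less than Rap1-bound BODIPY-GDP; the signal is followed at 480/540 nm at 5-min intervals over 30 min, after 5 min at room temperature. Reactions contain 100 nM EPAC1, 250 nM RAP1B-BODIPY-GDP and 50 uM GDP; results are normalized to ATA and DMSO.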

The target is the same in experiment [4]. Nature of the experiment: Confirmatory qHTS for agonist of cAMP-regulated guanine nucleotide exchange factor 3 (EPAC1) (AID 1645881).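 Further: EPAC1 catalysed release of BODIPY-GDP from Rap1B seen as fluorescence loss; nearly all actives have a fitted effect of over 75% in size.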 As to conditions: EPAC1 Rap1B BODIPY-GDP exchange fluorescence; series mostly up to 271 µM.
The target of experiment [5] is Rap guanine nucleotide exchange factor 4 (Homo sapiens) (UniProt Q8WZA2). Nature of the experiment: Confirmatory qHTS for antagonist of cAMP-regulated guanine nucleotide exchange factor 4 (EPAC2) (AID 1645885). Further: nearly all actives have a fitted effect of over 25% in size. As to conditions: EPAC2 Rap1B-BODIPY-GDP exchange fluorescence, biochemical; series mostly up to 202 µM.
Rap guanine nucleotide exchange factor 4 (Homo sapiens), sequence (Q8WZA2 whole entry, looked up): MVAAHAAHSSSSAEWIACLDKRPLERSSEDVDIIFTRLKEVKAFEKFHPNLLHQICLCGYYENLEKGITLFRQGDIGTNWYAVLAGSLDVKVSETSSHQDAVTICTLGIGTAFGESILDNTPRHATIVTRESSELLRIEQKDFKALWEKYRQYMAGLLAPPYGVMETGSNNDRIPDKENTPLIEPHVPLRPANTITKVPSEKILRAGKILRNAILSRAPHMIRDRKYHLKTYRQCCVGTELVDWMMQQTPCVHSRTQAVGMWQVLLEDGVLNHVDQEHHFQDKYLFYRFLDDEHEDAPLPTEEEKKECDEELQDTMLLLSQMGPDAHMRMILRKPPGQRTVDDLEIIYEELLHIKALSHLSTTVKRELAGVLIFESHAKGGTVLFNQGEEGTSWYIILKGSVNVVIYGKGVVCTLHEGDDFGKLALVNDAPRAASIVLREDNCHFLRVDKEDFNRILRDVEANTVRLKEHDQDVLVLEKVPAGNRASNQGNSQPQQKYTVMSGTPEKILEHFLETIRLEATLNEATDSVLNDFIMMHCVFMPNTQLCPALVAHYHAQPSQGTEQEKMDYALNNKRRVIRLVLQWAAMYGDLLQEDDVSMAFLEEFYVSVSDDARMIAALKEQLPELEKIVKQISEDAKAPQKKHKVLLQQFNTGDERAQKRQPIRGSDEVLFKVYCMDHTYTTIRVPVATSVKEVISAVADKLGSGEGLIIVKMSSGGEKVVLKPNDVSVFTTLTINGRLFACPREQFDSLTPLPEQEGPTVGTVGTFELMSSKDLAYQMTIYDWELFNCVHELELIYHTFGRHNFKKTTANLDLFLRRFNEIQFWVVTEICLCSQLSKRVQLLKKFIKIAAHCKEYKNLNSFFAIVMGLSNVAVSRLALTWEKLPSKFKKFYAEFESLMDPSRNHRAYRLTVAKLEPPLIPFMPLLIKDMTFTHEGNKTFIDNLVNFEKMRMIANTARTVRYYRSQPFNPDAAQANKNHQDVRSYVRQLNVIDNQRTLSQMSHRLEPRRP

Rap guanine nucleotide exchange factor 3 (Homo sapiens), sequence (O95398 whole entry, looked up): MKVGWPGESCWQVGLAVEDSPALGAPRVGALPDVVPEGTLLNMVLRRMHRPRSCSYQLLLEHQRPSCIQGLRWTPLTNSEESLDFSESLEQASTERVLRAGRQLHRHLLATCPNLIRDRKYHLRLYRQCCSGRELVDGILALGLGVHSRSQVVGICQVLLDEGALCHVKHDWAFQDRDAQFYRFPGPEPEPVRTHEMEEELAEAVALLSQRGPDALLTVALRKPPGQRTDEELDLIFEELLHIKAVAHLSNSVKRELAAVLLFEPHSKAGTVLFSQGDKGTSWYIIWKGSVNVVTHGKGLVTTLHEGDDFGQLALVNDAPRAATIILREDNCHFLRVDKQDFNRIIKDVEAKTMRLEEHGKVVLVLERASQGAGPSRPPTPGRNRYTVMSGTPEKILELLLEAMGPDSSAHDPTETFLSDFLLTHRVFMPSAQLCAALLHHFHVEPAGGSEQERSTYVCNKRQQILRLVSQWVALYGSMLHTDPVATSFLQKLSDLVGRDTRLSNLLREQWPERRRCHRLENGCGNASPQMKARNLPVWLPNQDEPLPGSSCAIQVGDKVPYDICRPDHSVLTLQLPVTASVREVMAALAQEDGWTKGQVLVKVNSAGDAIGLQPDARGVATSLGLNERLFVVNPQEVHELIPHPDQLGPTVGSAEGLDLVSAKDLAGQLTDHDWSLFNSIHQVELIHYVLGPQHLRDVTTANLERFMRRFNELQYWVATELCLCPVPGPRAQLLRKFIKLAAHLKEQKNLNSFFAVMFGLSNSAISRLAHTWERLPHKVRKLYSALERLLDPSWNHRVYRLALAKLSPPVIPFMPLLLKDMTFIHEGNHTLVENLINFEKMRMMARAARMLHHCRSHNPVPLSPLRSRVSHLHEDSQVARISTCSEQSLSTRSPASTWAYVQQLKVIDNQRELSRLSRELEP

Regarding `CN(CC1(C)CCCO1)S(=O)(=O)c1ccc(Cl)c(S(N)(=O)=O)c1` (configuration not stated), the Potency entry in experiment [1] and in experiment [2] was “inactive” in each case.

Regarding `CC(=O)Nc1c(I)c(NC(C)=O)c(I)c(C(=O)O)c1I`, the Potency result in experiment [1] and in experiment [2] was “inactive” in each case.

Regarding `CCOC(=O)C(O)c1ccccc1` (configuration not stated), the Potency result in experiment [1] and in experiment [2] was “inactive” in each case.

As for `CC(C)=CCNc1ncnc2c1ncn2[C@@H]1O[C@H](CO)[C@@H](O)[C@H]1O`, the Potency is 1.68 µM (active) in experiment [1] and 1.06 µM (active) in experiment [2].

For the compound `O=C(O)c1cn(C2CC2)c2cc(Cl)c(F)cc2c1=O`, the Potency result in experiment [1] and in experiment [2] was “inactive” in each case.

As for `CC(C)=CCC/C(C)=C/CC/C(C)=C/CCC(=O)OC/C=C(\C)CCC=C(C)C`, the Potency entry in experiment [1] and in experiment [2] was “inactive” each time.

For `Cc1cc(OCCOCC[N+](C)(C)Cc2ccccc2)ccc1C(C)(C)CC(C)(C)C`, the Potency in experiment [1] and in experiment [2] was 1.19 µM (active) each time.

Turning to `Nc1ccc2c(c1)CN1C(=O)c3ccccc3C1=N2`, the Potency in experiment [1] is 7.31 µM (active); in experiment [2], 8.2 µM (active).

As to `N[C@@H](Cc1cc(I)c(O)c(I)c1)C(=O)O`, the Potency result in experiment [1] and in experiment [2] was “inactive” throughout.

With `C[C@H]1NCc2cc(-c3ccc4c(=O)c(C(=O)O)cn(C5CC5)c4c3OC(F)F)ccc21`, the Potency result in experiment [1] and in experiment [2] was “inactive” each time.

Turning to `C[C@H]1C[C@H]2[C@@H]3CCC4=CC(=O)C=C[C@]4(C)[C@H]3C(=O)C[C@]2(C)[C@@]1(O)C(=O)CO`, the Potency entry in experiment [1] and in experiment [2] was “inactive” in each case.

`O=C(CO)[C@@H](O)[C@H](O)[C@@H](O)CO`: the Potency entry in experiment [1] and in experiment [2] was “inactive” in each case.

On to `CCCC(=O)OCOC(=O)C1=C(C)NC(C)=C(C(=O)OC)C1c1cccc(Cl)c1Cl` (configuration not stated), for which the Potency entry in experiment [1] and in experiment [2] was “inactive” throughout.

For `[O-][n+]1cccc(/C(Cl)=N/OC[C@@H](O)CN2CCCCC2)c1`, the Potency entry in experiment [1] and in experiment [2] was “inactive” in each case.

Consider `CCCCCCCCCCCCCCCCCCN(C)C`, for which the Potency result in experiment [1] and in experiment [2] was “inactive” each time.

For the compound `Nc1cccc2c(N)cccc12`, the Potency in experiment [1] is 24.3 µM (active); in experiment [2] it was 3.86 µM (active). In addition, the Potency result in experiment [3], in experiment [4] and in experiment [5] was “inactive” each time.

For the compound `CN1CCN(N)CC1`, the Potency entry in experiment [1] and in experiment [2] was “inactive” in each case.

As for `O=C(O)c1ccc(OCCN2CCCCC2)cc1`, the Potency result in experiment [1] and in experiment [2] was “inactive” throughout.

On to `CCCC(=O)O[C@]1(C(=O)CC)CC[C@H]2[C@@H]3CCC4=CC(=O)CC[C@]4(C)[C@H]3[C@@H](O)C[C@@]21C`, for which the Potency result in experiment [1] and in experiment [2] was “inactive” each time.

For `CCCCCCn1c(=O)c2c(ncn2C)n(C)c1=O`, the Potency entry in experiment [1] and in experiment [2] was “inactive” throughout.

`CCOC(=O)C(=O)c1csc(NC=O)n1`: the Potency entry in experiment [1] and in experiment [2] was “inactive” each time.

As for `CC1(C)S[C@@H]2[C@H](NC(=O)C(c3ccccc3)S(=O)(=O)O)C(=O)N2[C@H]1C(=O)O` (some centres not stated), the Potency result in experiment [1] and in experiment [2] was “inactive” each time.
